Sampled rows, rich in hits. Any-hit rate of the full collection: about 21%.
CYP2C19 inhib – human CYP2C19 inhibition; P33261; actives 21% (n = 96,000); CYP2C19 Supersomes, luciferin-H EGE luminescence, 30 min; inhibition, % at 5 µM;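 active means CYP2C19 inhibition above a set limit at 5 µM in the primary screen, cut at about 50% in these data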
Target sequence (P33261 whole entry, looked up): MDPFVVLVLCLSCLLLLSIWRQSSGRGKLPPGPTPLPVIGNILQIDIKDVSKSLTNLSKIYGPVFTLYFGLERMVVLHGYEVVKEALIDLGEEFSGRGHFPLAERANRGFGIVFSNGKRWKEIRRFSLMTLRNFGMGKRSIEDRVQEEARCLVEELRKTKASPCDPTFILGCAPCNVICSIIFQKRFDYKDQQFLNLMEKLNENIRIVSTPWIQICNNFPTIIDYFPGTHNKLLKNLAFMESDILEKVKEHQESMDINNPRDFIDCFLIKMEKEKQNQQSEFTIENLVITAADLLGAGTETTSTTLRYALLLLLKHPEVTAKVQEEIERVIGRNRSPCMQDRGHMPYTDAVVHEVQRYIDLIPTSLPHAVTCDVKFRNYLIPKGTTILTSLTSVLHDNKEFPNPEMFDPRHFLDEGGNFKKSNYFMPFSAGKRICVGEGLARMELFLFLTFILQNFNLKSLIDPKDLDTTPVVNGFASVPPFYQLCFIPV
MRP1 act – activates MRP-1. actives 0.61% (n = 140,000). H69AR cells + doxorubicin, viability rescue, CellTiter-Glo. viability increase, % at 10 µM;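 active means viability gain under doxorubicin at or above a set limit, the compound median plus 3 SD, cut at about 4.7% in these data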;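 further: MRP-1 overexpressing cells given doxorubicin 25 µM after compound pretreatment; 18-22 h compound pretreatment then 72 h with doxorubicin before readout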
CYP2C9 act – CYP2C9 (human) activation; recombinant CYP2C9, luciferin-H conversion, luminescence; stronger effect = higher value; factor 1 = untreated enzyme, 0 = blocked; actives 1.4% (n = 96,000); AID 1024; P11712; activation factor at 5 µM;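 active means activation factor of 2 or more for CYP2C9 at a 5 µM dose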
CYP2C19 activ – increases human CYP2C19 enzyme activity | P33261 | recombinant CYP2C19, luciferin-H EGE luminescence; stronger effect = higher value; 0 = fully inhibited enzyme, 1 = untreated enzyme | activation factor at 5 µM | 96,000 tested, under 10 active | AID 1025;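 active means activation factor of at least 2 at 5 µM in the primary screen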
MRP resist rev – reverses drug resistance mediated by MRP | H69AR cells + 2 uM doxorubicin, CellTiter-Glo, 72 h | differential viability (reversal), % at 10 µM | actives 0.04% (n = 85,000);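 active means viability drop by adding the cancer drug above about 55%, with treated viability meeting a 40% cutoff, limit read from the data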;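 further: larger differential means the compound sensitizes cells more to doxorubicin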
CYP2C9 inh – human CYP2C9 inhibition; P11712; CYP2C9 Supersomes, luciferin-H conversion, luminescence; inhibition, % at 5 µM; actives 20% (n = 96,000); AID 777;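 active means blocking of liver enzyme CYP2C9 beyond about 50% at 5 µM, limit read from the data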
A number is an active result; 0 = inactive; - = no result given.

SMILES | CYP2C19 inhib | MRP1 act | CYP2C9 act | CYP2C19 activ | MRP resist rev | CYP2C9 inh
Cc1ccc(N(CC(N)=O)C2SC(=O)N(Cc3ccccc3)C2=O)cc1 (stereo unspecified) | 0 | 0 | 0 | 0 | 0 | 0
O=C(CS(=O)(=O)c1cccc(Cl)c1)Nc1ccccc1Cl | 77.6 | 0 | 0 | 0 | - | 0
Cc1ccc(S(=O)(=O)N2CCN(C3CC(=O)N(Cc4ccccc4)C3=O)CC2)cc1C (stereo unspecified) | 60 | 0 | 0 | 0 | 0 | 0
CCOC(=O)c1cc2c(ccn2C)n1CC(=O)N1CCN(c2ccccc2OC)CC1 | 69.3 | 0 | 0 | 0 | 0 | 0
O=C(C1CCCN(S(=O)(=O)c2cccc3nsnc23)C1)N1CCN(c2ccccn2)CC1 (stereo unspecified) | 0 | 0 | 0 | 0 | 0 | 76
CCN1CCc2c(sc(N)c2C#N)C1 | 0 | 0 | 0 | 0 | 0 | 0
O=C(CSc1nnc(-c2ccccc2)n1Cc1ccccc1)NNC(=O)c1ccccc1O | - | 0 | - | - | - | -
CCCCOC(=O)c1c(C)oc2ccc(NS(=O)(=O)c3ccc4c5c(cccc35)C(=O)N4)cc12 | 65.8 | 0 | 0 | 0 | 0 | 95.9
Cc1nc(SCC(=O)N2CCN(c3ccccc3)CC2)c2oc3ccccc3c2n1 | 0 | 0 | 0 | 0 | 0 | 56
Cc1ccc(NS(=O)(=O)c2ccc(OCC(=O)NCc3ccco3)cc2)cc1 | 75 | 0 | 0 | 0 | 0 | 85
Cc1cc(C(=O)OCC(=O)Nc2ccccc2[N+](=O)[O-])c2ccccc2n1 | - | 0 | - | - | - | -
CC(=O)c1cccc(NS(=O)(=O)c2cc(OCC(N)=O)c(C)cc2Cl)c1 | 0 | 0 | 0 | 0 | 0 | 0
O=C1NC(=Nc2ccc(Cl)cc2)SC1Cc1cc(Cl)ccc1Cl (stereo unspecified) | - | 6.9 | - | - | - | -
O=S(=O)(NCC1CCCO1)c1cnc(Cl)c(Br)c1 (stereo unspecified) | - | 0 | - | - | - | -
COC(=O)c1sc(NC(=O)COc2ccccc2)nc1C | 70.7 | 0 | 0 | 0 | 0 | 94.4
O=C(CSc1nnnn1-c1ccccc1)Nc1nsc(-c2ccc(Cl)cc2)n1 | 74.9 | 0 | 2.8 | 0 | 0 | 0
CCOc1ccc(S(=O)(=O)Nc2cc(OC)ccc2OC)cc1 | 100.0 | 0 | 0 | 0 | 0 | 55.2
COc1ccc2c(c1OC)C(=O)N1N=C(c3ccc(Cl)cc3)CC21 (stereo unspecified) | - | 0 | - | - | - | -
Clc1ccc(-c2nnc(SCc3nc(-c4ccccc4)no3)o2)cc1 | 0 | 0 | 0 | 0 | 0 | 70.7
Cn1c(N)c(C(=O)COC(=O)c2cc(-c3ccco3)nc3ccccc23)c(=O)n(C)c1=O | - | 0 | - | - | - | -
COC(=O)c1c(C)oc2ccc(OC(=O)c3cccs3)cc12 | 0 | 0 | 0 | 0 | 0 | 85
O=C(CSc1nnc2scc(-c3ccccc3)n12)NCc1ccc2c(c1)OCO2 | 68 | 0 | 0 | 0 | 0 | 0
Cc1ccc(S(=O)(=O)N/N=C/c2cccn2-c2ccc(Cl)cc2)cc1 | - | 0 | - | - | - | -
CCc1ccc(-c2cn(-c3nc(C)cc(C)n3)c(=N)o2)cc1 | 59 | 0 | 0 | 0 | 0 | 0
O=C(CN1CCN(S(=O)(=O)c2ccccc2)CC1)Nc1ccc(Cl)c(Cl)c1 | 77.1 | 0 | 0 | 0 | - | 0
SMILES | CYP2C19 inhib | MRP1 act | CYP2C9 act | CYP2C19 activ | MRP resist rev | CYP2C9 inh
Cc1ccc(C(=O)Nc2nc3ccc(S(C)(=O)=O)cc3s2)s1 | 0 | 0 | 0 | 0 | 0 | 0
O=C1Nc2ccc(Br)cc2C1=Nc1ccc(-c2nnc3n2CCCCC3)cc1 | 0 | 0 | 0 | 0 | 0 | 0
O=C(CNC(=O)c1cc2ccccc2o1)NCc1cccs1 | - | 0 | - | - | 0 | -
CCCCc1nnc(NC(=O)CSc2nc(=O)cc(N)n2-c2cccc(C)c2)s1 | 0 | 6.0 | 0 | 0 | 0 | 0
FCCCOc1ccc(-c2ccnc(-c3ccccc3)n2)cc1 | 0 | 0 | 0 | 0 | - | 0
COc1nc(Oc2ccc(C(=O)OCC(N)=O)cc2)nc(N(C)C)n1 | 0 | 0 | 0 | 0 | 0 | 0
Nc1cccc(C(=O)Nc2ccco2)c1 | 97.9 | 0 | 0 | 0 | - | 79.1
CCOC(=O)c1cnn(-c2ccccc2)c1NC(=O)c1ccccc1 | 0 | 0 | 0 | 0 | 0 | 0
Cc1ccccc1S(=O)(=O)NCc1cccnc1 | - | 0 | - | - | - | -
CCN(CC)c1ccc(NC(=O)COC(=O)c2ccc3ccccc3n2)cc1 | 0 | 0 | 0 | 0 | 0 | 0
O=C(CCCC(=O)N(CC(=O)NC1CCCC1)Cc1ccccc1)Nc1ccccn1 | 0 | 0 | 0 | 0 | - | 50

From PubChem
